Test in all cases: DAPPL (digital affinity profiling via proximity ligation, sequencing); 10 mM Tris-HCl pH 7.5, 50 mM NaCl, 1 mM DTT, 4% glycerol, room temperature, 30 min; GST-TFs on glutathione beads, 16-mer random dsDNA library, 0.1% formaldehyde crosslink after washing; high values mean tight binding
What all share (conditions): protein: recombinant; tags: N-terminal GST; dsDNA, one strand shown

The target in one assay is T1, ELK1 (Homo sapiens, UniProt P19419 1-428).
T1 sequence: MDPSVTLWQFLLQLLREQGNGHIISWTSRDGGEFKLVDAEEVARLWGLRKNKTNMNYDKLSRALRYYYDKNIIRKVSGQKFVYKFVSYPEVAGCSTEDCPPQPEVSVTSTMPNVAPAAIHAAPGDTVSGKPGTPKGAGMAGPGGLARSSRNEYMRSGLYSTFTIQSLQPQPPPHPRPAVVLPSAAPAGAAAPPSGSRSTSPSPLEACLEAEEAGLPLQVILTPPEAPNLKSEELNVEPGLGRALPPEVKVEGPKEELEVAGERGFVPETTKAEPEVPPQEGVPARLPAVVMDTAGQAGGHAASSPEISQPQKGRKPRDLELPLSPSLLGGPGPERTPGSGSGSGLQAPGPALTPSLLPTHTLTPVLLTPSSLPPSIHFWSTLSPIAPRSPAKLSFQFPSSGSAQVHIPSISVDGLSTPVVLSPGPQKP
In short, it runs like this: (§1)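 GST fusions of human transcription factors were expressed in yeast and captured with glutathione beads. Once given DNA barcodes and pooled alongside a tag-only sample, they were incubated for 30 min at room temperature with 200 nmole of a random double-stranded 16-mer DNA library in Tris/NaCl/DTT/glycerol buffer, then washed, crosslinked (0.1% formaldehyde), proximity-ligated, PCR-amplified and sequenced on an Illumina NextSeq500. The binding signal of each hexamer is its read frequency for a factor divided by its frequency for the tag-only sample.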

Another assay deals with T2, GABPA (Homo sapiens, UniProt Q06546 1-454).
T2 sequence: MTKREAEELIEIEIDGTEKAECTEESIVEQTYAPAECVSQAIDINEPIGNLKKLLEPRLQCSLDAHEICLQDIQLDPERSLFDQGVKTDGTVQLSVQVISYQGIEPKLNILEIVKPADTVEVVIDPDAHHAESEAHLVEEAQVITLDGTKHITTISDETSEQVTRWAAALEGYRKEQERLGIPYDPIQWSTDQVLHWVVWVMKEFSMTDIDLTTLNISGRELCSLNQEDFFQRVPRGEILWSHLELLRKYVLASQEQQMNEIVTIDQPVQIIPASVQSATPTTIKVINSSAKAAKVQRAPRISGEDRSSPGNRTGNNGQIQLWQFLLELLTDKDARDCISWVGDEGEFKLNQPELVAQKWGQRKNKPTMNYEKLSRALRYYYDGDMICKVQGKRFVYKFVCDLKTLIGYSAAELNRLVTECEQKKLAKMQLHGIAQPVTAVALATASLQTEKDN
In short, it runs like this: as §1

Another assay addresses T3, ERG (Homo sapiens, UniProt P11308 1-479).
T3 sequence: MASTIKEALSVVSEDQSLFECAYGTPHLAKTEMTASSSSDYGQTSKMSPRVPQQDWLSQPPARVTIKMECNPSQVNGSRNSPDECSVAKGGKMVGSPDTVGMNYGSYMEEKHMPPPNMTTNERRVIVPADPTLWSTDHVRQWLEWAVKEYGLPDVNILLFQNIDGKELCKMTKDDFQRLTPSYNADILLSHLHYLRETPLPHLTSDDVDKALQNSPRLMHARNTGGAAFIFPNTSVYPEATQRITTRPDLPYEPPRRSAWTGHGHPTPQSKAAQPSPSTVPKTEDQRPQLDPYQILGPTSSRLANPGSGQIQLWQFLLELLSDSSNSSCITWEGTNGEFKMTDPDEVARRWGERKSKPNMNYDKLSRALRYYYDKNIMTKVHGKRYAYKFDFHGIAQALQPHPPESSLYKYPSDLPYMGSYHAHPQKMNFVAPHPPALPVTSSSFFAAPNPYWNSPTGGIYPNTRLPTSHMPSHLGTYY
In short, it runs like this: as §1

Another assay has as its target ELF1 (Homo sapiens, UniProt P32519 1-619). The essentials:
as §1

Another assay has as its target T4, EHF (Homo sapiens, UniProt Q9NZC4 1-300).
T4 sequence: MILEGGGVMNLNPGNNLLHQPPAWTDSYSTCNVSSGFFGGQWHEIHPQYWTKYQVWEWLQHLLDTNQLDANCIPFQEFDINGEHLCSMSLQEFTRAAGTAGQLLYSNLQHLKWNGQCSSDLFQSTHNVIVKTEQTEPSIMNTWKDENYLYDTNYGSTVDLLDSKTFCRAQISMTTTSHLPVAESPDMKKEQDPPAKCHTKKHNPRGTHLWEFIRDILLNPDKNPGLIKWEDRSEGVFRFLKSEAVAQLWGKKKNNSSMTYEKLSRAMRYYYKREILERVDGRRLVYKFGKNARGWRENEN
In short, it runs like this: as §1

The target of the next assay is SPIB (Homo sapiens, UniProt Q01892 1-262). In short, it runs like this:
as §1

The target of the next assay is T5, FEV (Homo sapiens, UniProt Q99581 1-238).
T5 sequence: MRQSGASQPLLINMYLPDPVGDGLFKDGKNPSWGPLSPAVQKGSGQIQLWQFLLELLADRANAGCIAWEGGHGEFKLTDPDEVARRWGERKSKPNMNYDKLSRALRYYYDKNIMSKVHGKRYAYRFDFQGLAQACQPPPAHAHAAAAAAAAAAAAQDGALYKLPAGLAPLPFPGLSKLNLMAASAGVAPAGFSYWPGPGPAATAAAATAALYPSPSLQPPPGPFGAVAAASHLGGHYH
The essentials: as §1

A further assay deals with ETV5 (Homo sapiens, UniProt P41161 1-510). In short, it runs like this: as §1
A further assay has as its target ELF4 (Homo sapiens, UniProt Q99607 1-663). In short, it runs like this:
as §1

A further assay deals with T6, ELK4 (Homo sapiens, UniProt P28324-2 1-405).
T6 sequence: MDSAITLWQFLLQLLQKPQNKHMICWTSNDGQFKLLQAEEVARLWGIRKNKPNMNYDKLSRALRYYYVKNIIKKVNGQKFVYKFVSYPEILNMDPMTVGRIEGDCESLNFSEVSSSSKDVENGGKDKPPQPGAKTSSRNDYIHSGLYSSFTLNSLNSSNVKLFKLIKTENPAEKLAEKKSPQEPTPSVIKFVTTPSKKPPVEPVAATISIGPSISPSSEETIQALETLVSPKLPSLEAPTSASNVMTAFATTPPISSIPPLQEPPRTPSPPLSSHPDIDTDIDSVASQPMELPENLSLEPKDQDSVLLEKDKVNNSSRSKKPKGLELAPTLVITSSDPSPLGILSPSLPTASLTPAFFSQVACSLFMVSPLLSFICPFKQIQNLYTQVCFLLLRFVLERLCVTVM
The essentials:
as §1

The next assay addresses T7, ETV2 (Homo sapiens, UniProt O00321 1-342).
T7 sequence: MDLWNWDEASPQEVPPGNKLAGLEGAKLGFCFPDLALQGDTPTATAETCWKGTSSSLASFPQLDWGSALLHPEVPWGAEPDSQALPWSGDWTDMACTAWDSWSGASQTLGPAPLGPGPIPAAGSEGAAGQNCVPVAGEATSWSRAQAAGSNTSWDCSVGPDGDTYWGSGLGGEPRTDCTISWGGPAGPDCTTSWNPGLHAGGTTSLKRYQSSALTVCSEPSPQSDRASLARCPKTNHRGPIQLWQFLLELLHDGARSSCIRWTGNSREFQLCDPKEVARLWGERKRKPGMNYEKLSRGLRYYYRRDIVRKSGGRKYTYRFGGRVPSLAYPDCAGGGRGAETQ
In short, it runs like this: as §1

The next assay addresses T8, ELF3 (Homo sapiens, UniProt P78545 1-371).
T8 sequence: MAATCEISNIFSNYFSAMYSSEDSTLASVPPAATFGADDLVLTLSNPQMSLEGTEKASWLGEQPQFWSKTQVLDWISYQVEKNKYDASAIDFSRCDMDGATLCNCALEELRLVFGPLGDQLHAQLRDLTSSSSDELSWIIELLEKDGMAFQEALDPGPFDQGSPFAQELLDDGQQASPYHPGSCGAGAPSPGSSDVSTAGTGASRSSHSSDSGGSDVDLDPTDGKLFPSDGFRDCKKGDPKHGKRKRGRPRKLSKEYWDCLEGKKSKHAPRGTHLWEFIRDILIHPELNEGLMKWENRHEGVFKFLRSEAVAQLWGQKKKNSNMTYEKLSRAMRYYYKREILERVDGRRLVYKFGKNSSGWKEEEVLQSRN
In short, it runs like this: as §1

The next assay addresses ETV1 (Homo sapiens, UniProt P50549 1-477). In short, it runs like this:
as §1

The next assay has as its target T9, ERF (Homo sapiens, UniProt P50548 1-548).
T9 sequence: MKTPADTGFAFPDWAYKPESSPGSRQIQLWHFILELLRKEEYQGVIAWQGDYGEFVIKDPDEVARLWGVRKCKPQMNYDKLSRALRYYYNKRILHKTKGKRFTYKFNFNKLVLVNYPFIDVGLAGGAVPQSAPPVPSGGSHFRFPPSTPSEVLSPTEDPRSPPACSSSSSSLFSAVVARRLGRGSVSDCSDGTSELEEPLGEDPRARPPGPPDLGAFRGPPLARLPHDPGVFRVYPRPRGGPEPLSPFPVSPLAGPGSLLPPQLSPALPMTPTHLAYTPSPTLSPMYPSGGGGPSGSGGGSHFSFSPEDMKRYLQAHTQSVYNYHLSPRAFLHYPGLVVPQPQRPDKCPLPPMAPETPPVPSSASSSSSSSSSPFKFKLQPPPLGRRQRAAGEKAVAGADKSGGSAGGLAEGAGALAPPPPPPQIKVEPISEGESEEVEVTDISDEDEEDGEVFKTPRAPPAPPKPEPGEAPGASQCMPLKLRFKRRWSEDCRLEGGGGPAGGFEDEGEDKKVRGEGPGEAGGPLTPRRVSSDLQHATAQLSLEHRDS
The essentials:
as §1

Another assay addresses T10, ETV3L (Homo sapiens, UniProt Q6ZN32 1-361).
T10 sequence: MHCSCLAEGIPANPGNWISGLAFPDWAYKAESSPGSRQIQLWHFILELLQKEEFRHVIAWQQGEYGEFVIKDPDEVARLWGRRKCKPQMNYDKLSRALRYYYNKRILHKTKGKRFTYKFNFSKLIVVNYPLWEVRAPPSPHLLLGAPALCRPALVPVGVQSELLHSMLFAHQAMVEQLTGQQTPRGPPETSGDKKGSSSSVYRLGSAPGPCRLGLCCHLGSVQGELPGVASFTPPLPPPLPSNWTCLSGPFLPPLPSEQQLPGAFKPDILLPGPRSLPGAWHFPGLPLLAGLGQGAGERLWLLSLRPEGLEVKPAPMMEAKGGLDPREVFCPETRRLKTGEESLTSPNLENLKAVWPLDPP
The essentials:
as §1

For a further assay, the target named is T11, ETS2 (Homo sapiens, UniProt P15036 1-469).
T11 sequence: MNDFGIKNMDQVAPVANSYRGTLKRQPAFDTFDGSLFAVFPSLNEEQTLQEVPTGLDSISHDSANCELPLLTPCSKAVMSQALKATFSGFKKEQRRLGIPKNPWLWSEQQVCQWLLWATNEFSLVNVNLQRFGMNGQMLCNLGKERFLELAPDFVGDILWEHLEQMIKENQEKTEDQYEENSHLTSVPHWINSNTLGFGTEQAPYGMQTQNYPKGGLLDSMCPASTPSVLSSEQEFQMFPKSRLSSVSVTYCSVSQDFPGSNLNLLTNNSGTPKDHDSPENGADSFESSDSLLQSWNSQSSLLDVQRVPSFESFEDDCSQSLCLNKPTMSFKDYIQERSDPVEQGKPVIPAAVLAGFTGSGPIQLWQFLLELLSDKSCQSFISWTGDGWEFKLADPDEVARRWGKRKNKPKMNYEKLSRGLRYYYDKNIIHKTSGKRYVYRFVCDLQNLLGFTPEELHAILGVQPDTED
The essentials:
as §1

The target in the next assay is T12, ETV7 (Homo sapiens, UniProt Q9Y603 1-341).
T12 sequence: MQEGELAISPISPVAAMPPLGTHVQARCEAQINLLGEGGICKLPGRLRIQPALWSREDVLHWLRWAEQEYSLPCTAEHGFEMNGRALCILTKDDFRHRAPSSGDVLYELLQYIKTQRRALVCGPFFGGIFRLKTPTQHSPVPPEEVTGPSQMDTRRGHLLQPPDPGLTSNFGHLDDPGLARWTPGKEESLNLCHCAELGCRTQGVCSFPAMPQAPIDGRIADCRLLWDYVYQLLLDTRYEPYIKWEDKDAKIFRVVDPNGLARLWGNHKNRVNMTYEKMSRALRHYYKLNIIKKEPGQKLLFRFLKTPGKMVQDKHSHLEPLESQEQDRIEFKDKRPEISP
In short, it runs like this: as §1

Another assay addresses T13, ETV3 (Homo sapiens, UniProt P41162-2 1-143).
T13 sequence: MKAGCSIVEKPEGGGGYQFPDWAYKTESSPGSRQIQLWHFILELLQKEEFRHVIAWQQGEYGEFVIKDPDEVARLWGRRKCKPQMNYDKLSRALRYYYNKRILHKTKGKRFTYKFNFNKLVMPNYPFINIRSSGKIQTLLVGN
In short, it runs like this: as §1

Another assay addresses ETV6 (Homo sapiens, UniProt P41212 1-452). The essentials: as §1

Our source for the binding signal values is publication PMC7862700, “An all-to-all approach to the identification of sequence-specific readers for epigenetic DNA modifications on cytosine”.

Sequence of ELF1 (P32519 whole entry): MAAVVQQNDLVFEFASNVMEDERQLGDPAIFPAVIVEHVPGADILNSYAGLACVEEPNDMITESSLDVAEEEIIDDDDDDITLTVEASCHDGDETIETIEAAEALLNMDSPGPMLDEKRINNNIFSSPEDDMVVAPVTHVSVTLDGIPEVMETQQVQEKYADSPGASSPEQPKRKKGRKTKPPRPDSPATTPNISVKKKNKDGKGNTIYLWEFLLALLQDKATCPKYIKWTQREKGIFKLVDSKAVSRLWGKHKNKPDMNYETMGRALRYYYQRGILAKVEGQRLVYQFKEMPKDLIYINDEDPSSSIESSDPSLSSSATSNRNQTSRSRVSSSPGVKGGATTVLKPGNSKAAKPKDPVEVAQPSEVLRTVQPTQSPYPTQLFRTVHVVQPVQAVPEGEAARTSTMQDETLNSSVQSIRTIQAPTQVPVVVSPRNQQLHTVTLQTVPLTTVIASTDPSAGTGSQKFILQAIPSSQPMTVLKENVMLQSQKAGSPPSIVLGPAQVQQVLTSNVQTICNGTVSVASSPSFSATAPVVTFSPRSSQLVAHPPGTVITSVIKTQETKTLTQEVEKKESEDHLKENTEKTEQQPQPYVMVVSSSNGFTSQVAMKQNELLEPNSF
Sequence of ELF4 (Q99607 whole entry): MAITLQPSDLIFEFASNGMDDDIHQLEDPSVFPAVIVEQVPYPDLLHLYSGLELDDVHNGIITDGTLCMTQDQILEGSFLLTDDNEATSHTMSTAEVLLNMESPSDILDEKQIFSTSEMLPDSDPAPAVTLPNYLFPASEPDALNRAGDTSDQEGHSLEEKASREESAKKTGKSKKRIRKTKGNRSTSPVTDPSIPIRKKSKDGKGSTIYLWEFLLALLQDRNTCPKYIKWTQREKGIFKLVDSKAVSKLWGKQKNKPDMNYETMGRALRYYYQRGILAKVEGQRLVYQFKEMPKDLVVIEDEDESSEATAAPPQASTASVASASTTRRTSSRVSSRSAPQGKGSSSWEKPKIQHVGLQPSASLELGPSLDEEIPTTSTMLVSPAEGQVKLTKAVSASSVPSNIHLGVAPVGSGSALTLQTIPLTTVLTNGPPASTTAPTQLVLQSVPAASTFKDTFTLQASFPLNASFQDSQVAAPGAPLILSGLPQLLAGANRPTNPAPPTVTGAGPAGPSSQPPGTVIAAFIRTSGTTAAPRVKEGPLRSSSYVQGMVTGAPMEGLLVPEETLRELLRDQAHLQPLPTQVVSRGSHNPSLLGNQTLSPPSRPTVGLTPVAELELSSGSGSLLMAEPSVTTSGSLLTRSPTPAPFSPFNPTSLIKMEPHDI
Sequence of SPIB (Q01892 whole entry): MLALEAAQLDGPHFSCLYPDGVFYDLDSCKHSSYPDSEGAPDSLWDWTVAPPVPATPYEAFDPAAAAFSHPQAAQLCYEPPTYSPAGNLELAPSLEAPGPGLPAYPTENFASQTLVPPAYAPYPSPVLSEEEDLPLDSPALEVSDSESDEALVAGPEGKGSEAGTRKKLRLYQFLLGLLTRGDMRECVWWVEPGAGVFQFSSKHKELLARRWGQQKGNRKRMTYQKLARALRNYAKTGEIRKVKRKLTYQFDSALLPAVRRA
Sequence of ETV1 (P50549 whole entry): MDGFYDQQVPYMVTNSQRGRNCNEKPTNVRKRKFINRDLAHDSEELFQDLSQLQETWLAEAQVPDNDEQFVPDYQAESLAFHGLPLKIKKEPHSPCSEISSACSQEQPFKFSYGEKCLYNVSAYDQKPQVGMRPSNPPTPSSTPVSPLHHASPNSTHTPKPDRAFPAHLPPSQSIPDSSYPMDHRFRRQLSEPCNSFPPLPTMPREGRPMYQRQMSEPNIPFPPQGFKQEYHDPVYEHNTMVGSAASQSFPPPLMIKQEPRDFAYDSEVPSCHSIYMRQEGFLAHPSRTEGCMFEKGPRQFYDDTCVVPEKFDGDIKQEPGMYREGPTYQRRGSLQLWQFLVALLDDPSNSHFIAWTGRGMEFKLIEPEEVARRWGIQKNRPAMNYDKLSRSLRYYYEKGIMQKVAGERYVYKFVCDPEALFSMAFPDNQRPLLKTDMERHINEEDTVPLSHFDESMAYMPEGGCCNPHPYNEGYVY
Sequence of ETV5 (P41161 whole entry): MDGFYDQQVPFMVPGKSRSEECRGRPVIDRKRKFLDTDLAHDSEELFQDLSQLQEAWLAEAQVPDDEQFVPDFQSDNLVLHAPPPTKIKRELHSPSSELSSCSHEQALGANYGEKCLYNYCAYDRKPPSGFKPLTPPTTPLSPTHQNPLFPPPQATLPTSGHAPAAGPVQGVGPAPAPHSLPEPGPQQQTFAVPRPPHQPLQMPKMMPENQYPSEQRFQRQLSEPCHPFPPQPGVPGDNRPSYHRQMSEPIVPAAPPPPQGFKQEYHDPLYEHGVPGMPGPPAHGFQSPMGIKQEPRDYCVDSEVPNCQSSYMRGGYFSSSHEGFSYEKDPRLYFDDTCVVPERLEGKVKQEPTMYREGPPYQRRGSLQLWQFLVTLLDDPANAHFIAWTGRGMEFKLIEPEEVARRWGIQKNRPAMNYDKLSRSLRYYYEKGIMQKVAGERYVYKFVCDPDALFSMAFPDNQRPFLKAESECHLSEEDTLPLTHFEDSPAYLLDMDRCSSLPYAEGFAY
Sequence of ETV6 (P41212 whole entry): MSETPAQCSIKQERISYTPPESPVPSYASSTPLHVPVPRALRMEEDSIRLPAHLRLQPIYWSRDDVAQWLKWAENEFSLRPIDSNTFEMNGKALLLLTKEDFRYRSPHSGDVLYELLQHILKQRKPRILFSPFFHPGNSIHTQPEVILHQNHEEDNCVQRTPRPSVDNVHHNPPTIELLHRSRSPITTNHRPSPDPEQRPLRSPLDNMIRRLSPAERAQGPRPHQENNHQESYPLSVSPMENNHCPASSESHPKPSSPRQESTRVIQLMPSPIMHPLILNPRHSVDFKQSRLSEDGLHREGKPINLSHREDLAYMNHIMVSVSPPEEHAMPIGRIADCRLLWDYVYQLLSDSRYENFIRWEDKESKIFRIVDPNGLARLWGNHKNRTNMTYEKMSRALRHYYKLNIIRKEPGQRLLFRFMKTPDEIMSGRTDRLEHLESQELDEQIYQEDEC

Take TGGCCG: the binding signal with ELK1 was 1.19 fold enrichment (6-mer frequency, TF over GST control); in the assay with GABPA, 1.15 fold enrichment (6-mer frequency, TF over GST control); in the assay with ERG, 1.19 fold enrichment (6-mer frequency, TF over GST control); with ELF1, 1.08 fold enrichment (6-mer frequency, TF over GST control); with EHF, 1.02 fold enrichment (6-mer frequency, TF over GST control); in the assay with SPIB, 1.17 fold enrichment (6-mer frequency, TF over GST control). Also, the binding signal in the assay with FEV is 1.22 fold enrichment (6-mer frequency, TF over GST control); in the assay with ETV5, 1.17 fold enrichment (6-mer frequency, TF over GST control); with ELF4, 1.08 fold enrichment (6-mer frequency, TF over GST control); with ELK4, 1.06 fold enrichment (6-mer frequency, TF over GST control); with ETV2, 1.04 fold enrichment (6-mer frequency, TF over GST control); with ELF3 it was 1.14 fold enrichment (6-mer frequency, TF over GST control). For the same sequence, the binding signal was 1.04 fold enrichment (6-mer frequency, TF over GST control) with ETV1; 1.05 fold enrichment (6-mer frequency, TF over GST control) in the assay with ERF; 1.07 fold enrichment (6-mer frequency, TF over GST control) in the assay with ETV3L; 1.06 fold enrichment (6-mer frequency, TF over GST control) with ETS2; 1.06 fold enrichment (6-mer frequency, TF over GST control) in the assay with ETV7; 1.11 fold enrichment (6-mer frequency, TF over GST control) with ETV3. The binding signal with ETV6 was 1.11 fold enrichment (6-mer frequency, TF over GST control).
